# How the values were obtained:
# Experiment in all cases: DAPPL (digital affinity profiling via proximity ligation, sequencing); 10 mM Tris-HCl pH 7.5, 50 mM NaCl, 1 mM DTT, 4% glycerol, room temperature, 30 min; GST-TFs on glutathione beads, 16-mer random dsDNA library, 0.1% formaldehyde crosslink after washing; high values mean tight binding
# [1] = molecular target: T1, FLI1 (Homo sapiens, UniProt Q01543 1-452); conditions: protein: recombinant; tags: N-terminal GST; dsDNA, one strand shown
# T1 sequence: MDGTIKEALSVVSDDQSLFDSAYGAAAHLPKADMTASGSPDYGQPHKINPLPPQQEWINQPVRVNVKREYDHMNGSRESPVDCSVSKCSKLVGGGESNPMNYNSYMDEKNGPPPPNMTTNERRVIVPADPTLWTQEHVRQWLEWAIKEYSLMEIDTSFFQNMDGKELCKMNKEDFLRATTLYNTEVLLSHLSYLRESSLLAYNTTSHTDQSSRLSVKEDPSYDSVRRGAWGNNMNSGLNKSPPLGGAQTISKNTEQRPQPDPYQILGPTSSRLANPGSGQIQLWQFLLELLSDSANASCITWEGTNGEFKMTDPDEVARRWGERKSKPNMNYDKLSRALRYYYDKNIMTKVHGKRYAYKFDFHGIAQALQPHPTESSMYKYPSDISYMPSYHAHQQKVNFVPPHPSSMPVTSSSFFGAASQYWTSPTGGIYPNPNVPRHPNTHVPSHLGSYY
# Outline: (§1)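 Beads coated with glutathione captured GST-fused human transcription factors that had been expressed in yeast, and the factors were then given DNA barcodes and pooled with a tag-only sample. The pools were incubated with 200 nmole of a random double-stranded 16-mer DNA library in Tris/NaCl/DTT/glycerol buffer for 30 min at room temperature, washed, crosslinked with 0.1% formaldehyde and proximity-ligated with BsaI/T4 ligase at 37 °C for 1 h. PCR amplification and Illumina NextSeq500 sequencing came last. Binding signal is each hexamer's read frequency for a factor divided by its frequency for the tag-only sample.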
# [2] = molecular target: T2, ELK1 (Homo sapiens, UniProt P19419 1-428); conditions: protein: recombinant; tags: N-terminal GST; dsDNA, one strand shown
# T2 sequence: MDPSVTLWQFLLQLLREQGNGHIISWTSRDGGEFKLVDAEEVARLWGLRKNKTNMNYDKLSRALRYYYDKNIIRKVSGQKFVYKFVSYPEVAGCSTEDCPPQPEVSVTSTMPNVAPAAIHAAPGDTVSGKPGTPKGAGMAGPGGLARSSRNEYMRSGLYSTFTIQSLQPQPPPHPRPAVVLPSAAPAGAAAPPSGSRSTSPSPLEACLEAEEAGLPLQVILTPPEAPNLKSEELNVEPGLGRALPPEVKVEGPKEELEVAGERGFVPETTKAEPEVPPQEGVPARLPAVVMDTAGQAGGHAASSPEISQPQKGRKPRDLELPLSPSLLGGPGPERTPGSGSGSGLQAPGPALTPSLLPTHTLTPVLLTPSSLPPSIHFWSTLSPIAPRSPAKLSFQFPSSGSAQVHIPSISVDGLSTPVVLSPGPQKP
# Outline: as §1
# [3] = molecular target: T3, GABPA (Homo sapiens, UniProt Q06546 1-454); conditions: protein: recombinant; tags: N-terminal GST; dsDNA, one strand shown
# T3 sequence: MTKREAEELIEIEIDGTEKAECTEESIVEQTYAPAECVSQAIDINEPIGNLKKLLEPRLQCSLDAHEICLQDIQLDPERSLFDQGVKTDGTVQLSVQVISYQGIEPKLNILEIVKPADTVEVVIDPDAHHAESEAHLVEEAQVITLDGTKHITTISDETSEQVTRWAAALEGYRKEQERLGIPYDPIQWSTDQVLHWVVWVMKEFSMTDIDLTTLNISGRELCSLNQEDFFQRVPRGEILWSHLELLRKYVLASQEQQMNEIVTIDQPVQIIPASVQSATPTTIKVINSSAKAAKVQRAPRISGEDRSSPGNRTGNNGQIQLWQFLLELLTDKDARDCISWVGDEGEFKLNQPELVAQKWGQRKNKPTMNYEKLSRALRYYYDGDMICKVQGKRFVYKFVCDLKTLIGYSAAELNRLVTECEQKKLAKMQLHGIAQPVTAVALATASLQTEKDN
# Outline: as §1
# [4] = molecular target: T4, ERG (Homo sapiens, UniProt P11308 1-479); conditions: protein: recombinant; tags: N-terminal GST; dsDNA, one strand shown
# T4 sequence: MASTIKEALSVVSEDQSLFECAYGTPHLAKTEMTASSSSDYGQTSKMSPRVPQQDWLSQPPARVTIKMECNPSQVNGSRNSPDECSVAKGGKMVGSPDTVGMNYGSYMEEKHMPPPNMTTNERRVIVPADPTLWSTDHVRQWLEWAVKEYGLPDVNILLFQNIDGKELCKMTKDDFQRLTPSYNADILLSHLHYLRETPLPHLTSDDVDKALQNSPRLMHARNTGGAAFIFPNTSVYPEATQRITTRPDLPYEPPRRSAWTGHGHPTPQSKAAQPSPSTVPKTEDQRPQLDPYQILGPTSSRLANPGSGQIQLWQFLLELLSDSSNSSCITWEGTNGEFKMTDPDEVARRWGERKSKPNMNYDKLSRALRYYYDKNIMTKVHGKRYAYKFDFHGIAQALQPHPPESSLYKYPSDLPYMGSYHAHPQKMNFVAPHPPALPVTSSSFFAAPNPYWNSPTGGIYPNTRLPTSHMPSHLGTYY
# Outline: as §1
# [5] = molecular target: ELF1 (Homo sapiens, UniProt P32519 1-619); conditions: protein: recombinant; tags: N-terminal GST; dsDNA, one strand shown
# Outline: as §1
# [6] = molecular target: T5, EHF (Homo sapiens, UniProt Q9NZC4 1-300); conditions: protein: recombinant; tags: N-terminal GST; dsDNA, one strand shown
# T5 sequence: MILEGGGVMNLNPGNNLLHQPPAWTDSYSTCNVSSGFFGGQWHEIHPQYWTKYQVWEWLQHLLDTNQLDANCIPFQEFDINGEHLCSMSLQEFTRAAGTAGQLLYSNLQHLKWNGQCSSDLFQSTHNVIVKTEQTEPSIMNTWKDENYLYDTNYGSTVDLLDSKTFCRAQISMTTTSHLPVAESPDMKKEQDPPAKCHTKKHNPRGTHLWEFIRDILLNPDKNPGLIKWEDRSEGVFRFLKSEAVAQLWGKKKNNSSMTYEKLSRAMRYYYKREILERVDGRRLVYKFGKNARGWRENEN
# Outline: as §1
# [7] = molecular target: SPI1 (Homo sapiens, UniProt P17947 1-270); conditions: protein: recombinant; tags: N-terminal GST; dsDNA, one strand shown
# Outline: as §1
# [8] = molecular target: SPIB (Homo sapiens, UniProt Q01892 1-262); conditions: protein: recombinant; tags: N-terminal GST; dsDNA, one strand shown
# Outline: as §1
# [9] = molecular target: T6, ELK3 (Homo sapiens, UniProt P41970 1-407); conditions: protein: recombinant; tags: N-terminal GST; dsDNA, one strand shown
# T6 sequence: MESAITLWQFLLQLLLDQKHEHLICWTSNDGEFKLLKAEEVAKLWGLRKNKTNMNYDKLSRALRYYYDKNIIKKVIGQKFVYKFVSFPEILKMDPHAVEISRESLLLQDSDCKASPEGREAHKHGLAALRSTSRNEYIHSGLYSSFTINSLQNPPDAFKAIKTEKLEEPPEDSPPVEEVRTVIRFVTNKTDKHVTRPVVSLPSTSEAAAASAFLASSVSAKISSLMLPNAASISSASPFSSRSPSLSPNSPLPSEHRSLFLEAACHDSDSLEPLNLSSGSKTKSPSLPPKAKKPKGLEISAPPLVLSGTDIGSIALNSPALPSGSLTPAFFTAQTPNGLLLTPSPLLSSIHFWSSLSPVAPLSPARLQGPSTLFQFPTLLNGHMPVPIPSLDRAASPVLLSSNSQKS
# Outline: as §1
# [10] = molecular target: T7, FEV (Homo sapiens, UniProt Q99581 1-238); conditions: protein: recombinant; tags: N-terminal GST; dsDNA, one strand shown
# T7 sequence: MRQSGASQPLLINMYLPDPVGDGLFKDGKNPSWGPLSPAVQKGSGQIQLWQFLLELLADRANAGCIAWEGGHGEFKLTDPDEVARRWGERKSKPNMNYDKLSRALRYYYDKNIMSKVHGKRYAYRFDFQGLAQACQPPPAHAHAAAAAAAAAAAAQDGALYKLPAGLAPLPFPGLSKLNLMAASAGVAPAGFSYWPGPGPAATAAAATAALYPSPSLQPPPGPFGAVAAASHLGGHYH
# Outline: as §1
# [11] = molecular target: ETV5 (Homo sapiens, UniProt P41161 1-510); conditions: protein: recombinant; tags: N-terminal GST; dsDNA, one strand shown
# Outline: as §1
# [12] = molecular target: HSF1 (Homo sapiens, UniProt Q00613 1-529); conditions: protein: recombinant; tags: N-terminal GST; chain copies: 3; dsDNA, one strand shown
# Outline: as §1
# [13] = molecular target: T8, SPIC (Homo sapiens, UniProt Q8N5J4 1-248); conditions: protein: recombinant; tags: N-terminal GST; dsDNA, one strand shown
# T8 sequence: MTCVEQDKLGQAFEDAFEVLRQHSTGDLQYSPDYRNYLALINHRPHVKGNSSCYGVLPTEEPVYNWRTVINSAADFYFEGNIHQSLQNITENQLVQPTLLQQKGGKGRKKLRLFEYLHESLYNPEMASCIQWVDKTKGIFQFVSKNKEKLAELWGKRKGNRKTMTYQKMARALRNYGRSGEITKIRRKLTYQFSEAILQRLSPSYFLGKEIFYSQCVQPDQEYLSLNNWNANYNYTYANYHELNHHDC
# Outline: as §1
# [14] = molecular target: T9, ELK4 (Homo sapiens, UniProt P28324-2 1-405); conditions: protein: recombinant; tags: N-terminal GST; dsDNA, one strand shown
# T9 sequence: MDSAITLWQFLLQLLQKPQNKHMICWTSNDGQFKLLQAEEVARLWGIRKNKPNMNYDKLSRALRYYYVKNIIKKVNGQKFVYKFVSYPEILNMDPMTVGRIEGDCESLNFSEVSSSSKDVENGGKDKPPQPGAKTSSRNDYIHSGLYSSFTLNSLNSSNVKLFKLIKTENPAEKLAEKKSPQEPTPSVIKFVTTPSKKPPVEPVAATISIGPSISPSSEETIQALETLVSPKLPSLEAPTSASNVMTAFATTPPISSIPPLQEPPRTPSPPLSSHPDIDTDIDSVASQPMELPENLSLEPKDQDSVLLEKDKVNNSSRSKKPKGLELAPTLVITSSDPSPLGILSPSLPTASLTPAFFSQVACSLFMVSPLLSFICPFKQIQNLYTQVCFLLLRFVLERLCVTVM
# Outline: as §1
# [15] = molecular target: T10, ETV2 (Homo sapiens, UniProt O00321 1-342); conditions: protein: recombinant; tags: N-terminal GST; dsDNA, one strand shown
# T10 sequence: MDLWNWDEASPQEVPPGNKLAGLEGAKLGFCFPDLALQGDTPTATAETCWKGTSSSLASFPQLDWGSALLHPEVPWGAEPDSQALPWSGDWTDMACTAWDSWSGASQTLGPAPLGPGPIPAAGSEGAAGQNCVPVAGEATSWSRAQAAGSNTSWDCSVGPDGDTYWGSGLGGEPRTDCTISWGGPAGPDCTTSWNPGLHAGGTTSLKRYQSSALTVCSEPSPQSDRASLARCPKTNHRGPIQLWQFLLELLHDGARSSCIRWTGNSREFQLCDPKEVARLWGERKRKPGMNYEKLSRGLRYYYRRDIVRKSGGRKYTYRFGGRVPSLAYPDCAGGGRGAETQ
# Outline: as §1
# [16] = molecular target: T11, ELF3 (Homo sapiens, UniProt P78545 1-371); conditions: protein: recombinant; tags: N-terminal GST; dsDNA, one strand shown
# T11 sequence: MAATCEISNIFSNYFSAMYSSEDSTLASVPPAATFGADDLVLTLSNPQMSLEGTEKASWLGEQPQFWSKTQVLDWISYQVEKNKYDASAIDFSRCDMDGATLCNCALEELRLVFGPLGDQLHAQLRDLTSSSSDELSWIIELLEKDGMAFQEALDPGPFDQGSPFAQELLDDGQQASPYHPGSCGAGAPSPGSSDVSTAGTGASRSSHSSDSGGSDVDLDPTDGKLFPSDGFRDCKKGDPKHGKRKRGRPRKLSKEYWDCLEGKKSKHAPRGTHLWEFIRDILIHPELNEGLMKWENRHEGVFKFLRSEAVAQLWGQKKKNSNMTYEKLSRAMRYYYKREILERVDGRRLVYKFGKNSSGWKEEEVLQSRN
# Outline: as §1
# [17] = molecular target: CRX (Homo sapiens, UniProt O43186 1-299); conditions: protein: recombinant; tags: N-terminal GST; dsDNA, one strand shown
# Outline: as §1
# [18] = molecular target: ETV1 (Homo sapiens, UniProt P50549 1-477); conditions: protein: recombinant; tags: N-terminal GST; dsDNA, one strand shown
# Outline: as §1
# SPIB, sequence (Q01892 whole entry): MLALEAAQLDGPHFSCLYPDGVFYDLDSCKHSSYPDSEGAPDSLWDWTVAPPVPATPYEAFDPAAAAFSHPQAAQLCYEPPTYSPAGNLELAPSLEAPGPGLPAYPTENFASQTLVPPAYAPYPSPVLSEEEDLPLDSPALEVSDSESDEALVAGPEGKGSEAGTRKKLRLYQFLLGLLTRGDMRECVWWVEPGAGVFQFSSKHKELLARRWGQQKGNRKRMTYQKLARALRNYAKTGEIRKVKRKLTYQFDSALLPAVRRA
# CRX, sequence (O43186 whole entry): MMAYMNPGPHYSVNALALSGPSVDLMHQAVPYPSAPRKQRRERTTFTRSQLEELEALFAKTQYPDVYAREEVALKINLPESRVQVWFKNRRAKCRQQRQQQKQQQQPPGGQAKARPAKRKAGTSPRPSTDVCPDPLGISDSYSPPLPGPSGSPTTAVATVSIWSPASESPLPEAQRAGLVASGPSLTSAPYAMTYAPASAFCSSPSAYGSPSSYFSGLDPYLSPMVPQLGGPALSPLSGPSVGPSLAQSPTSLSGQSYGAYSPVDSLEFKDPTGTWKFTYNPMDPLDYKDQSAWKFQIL
# ELF1, sequence (P32519 whole entry): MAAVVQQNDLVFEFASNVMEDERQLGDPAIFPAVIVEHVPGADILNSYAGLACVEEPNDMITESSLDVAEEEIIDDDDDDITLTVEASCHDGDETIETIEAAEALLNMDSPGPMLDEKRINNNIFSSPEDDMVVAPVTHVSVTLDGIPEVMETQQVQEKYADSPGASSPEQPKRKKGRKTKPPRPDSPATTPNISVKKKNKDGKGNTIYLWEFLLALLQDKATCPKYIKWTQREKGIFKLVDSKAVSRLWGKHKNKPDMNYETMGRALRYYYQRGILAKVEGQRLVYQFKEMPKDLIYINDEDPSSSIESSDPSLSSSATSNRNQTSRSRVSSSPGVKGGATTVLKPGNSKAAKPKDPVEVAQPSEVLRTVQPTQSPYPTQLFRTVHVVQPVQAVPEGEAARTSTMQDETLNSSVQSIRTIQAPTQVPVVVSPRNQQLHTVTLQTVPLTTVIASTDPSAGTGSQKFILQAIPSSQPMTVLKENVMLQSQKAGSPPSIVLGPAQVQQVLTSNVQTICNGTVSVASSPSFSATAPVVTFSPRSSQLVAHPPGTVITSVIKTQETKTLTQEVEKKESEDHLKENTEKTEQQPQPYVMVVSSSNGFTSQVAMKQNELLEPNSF
# HSF1, sequence (Q00613 whole entry): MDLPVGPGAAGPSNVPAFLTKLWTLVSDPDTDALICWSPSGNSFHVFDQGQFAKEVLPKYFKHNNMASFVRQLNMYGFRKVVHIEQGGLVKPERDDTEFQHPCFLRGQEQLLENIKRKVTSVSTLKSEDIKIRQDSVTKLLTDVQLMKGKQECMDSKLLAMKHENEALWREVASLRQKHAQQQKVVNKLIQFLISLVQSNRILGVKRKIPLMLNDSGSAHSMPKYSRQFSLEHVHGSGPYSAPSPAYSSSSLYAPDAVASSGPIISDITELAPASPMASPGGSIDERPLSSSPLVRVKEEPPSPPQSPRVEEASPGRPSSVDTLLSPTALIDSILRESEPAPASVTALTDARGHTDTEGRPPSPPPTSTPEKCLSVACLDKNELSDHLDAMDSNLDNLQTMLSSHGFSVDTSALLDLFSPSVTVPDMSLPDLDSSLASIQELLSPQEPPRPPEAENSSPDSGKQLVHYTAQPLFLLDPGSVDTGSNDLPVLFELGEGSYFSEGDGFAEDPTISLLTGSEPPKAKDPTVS
# ETV1, sequence (P50549 whole entry): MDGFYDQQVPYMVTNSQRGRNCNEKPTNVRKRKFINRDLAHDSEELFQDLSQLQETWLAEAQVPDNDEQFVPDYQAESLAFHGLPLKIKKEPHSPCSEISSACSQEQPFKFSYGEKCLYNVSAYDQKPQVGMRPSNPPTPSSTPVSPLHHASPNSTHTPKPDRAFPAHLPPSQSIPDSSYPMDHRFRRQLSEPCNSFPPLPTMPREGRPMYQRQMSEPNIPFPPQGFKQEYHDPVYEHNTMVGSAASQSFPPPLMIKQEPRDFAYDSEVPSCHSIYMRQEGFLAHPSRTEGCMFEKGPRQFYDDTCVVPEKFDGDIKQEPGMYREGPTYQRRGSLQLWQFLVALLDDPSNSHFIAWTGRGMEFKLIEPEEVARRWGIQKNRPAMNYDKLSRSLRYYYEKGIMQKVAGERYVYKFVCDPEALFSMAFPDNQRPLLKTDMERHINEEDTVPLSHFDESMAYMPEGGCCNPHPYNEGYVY
# ETV5, sequence (P41161 whole entry): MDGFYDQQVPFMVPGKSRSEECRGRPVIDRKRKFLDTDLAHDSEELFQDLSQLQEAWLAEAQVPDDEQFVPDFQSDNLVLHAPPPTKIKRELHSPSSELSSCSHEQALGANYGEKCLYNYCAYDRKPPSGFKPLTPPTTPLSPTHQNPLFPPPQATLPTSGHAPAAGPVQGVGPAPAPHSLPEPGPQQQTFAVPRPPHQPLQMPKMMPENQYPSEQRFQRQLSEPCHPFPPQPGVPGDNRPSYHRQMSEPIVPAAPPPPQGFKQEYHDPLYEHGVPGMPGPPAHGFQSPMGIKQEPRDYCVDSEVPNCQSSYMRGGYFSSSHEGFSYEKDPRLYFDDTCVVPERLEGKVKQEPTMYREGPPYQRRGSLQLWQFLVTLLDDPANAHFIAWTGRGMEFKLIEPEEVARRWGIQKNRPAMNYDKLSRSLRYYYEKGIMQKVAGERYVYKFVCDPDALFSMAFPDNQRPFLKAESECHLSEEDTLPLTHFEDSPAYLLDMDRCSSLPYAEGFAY
sequence,measurement,setting,value
TCAAAT,binding signal,[1],"1.04 fold enrichment (6-mer frequency, TF over GST control)"
same,binding signal,[2],"1.05 fold enrichment (6-mer frequency, TF over GST control)"
same,binding signal,[3],"1.14 fold enrichment (6-mer frequency, TF over GST control)"
same,binding signal,[4],"1.06 fold enrichment (6-mer frequency, TF over GST control)"
same,binding signal,[5],"1.15 fold enrichment (6-mer frequency, TF over GST control)"
same,binding signal,[6],"1.07 fold enrichment (6-mer frequency, TF over GST control)"
same,binding signal,[7],"1.11 fold enrichment (6-mer frequency, TF over GST control)"
same,binding signal,[8],"1.05 fold enrichment (6-mer frequency, TF over GST control)"
same,binding signal,[9],"1.03 fold enrichment (6-mer frequency, TF over GST control)"
same,binding signal,[10],"1.1 fold enrichment (6-mer frequency, TF over GST control)"
same,binding signal,[11],"1.09 fold enrichment (6-mer frequency, TF over GST control)"
same,binding signal,[12],"1.15 fold enrichment (6-mer frequency, TF over GST control)"
same,binding signal,[13],"1.12 fold enrichment (6-mer frequency, TF over GST control)"
same,binding signal,[14],"1.04 fold enrichment (6-mer frequency, TF over GST control)"
same,binding signal,[15],"1.1 fold enrichment (6-mer frequency, TF over GST control)"
same,binding signal,[16],"1.15 fold enrichment (6-mer frequency, TF over GST control)"
same,binding signal,[17],"1.32 fold enrichment (6-mer frequency, TF over GST control)"
same,binding signal,[18],"1.13 fold enrichment (6-mer frequency, TF over GST control)"

# Reference: publication PMC7862700, “An all-to-all approach to the identification of sequence-specific readers for epigenetic DNA modifications on cytosine”
